# PHOSPHO1 block: PHOSPHO1 (human) inhibition | recombinant PHOSPHO1, absorbance phosphatase assay | Q8TCT1 | 1.1% of 290,000 active | AID 1565 | inhibition, % at 13.3 µM; in the data active means inhibition above about 60%
# Target sequence (Q8TCT1 whole entry, looked up): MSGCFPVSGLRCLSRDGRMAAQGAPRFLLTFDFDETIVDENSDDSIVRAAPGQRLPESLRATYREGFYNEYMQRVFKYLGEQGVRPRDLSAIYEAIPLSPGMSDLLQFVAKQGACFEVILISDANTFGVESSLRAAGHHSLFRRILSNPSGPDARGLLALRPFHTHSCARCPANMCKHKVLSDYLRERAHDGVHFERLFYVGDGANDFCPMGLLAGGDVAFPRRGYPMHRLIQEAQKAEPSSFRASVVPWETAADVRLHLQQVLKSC
# KCC2 mod: KCC2 (human) Cl- transport modulation; KCC2 cells, thallium flux FluoZin-2 fluorescence; 2.2% of 190,000 active; B-score of Tl+ flux slope (higher = more flux/activation; lower = inhibition) at 10 µM; Q9H2X9;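 active means thallium flux slope and its plate-corrected score both differing from the plate sample mean at a set confidence after two filtering rounds, in either direction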;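 further: slope of fluorescence scaled to starting intensity during 10 to 20 s after thallium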
# Efflux pump inh: inhibitors of Candida antifungal efflux pumps expressed in yeast; inhibition, % at 10 µM; 0.44% of 330,000 active; S. cerevisiae Candida pump triplex, Nile Red efflux; AID 485275;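 active means plate passing quality check with inhibition over a set limit, or well fluorescence over plate mean plus 4 SD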;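 further: Nile Red retained in pooled yeast measured as flow cytometry median fluorescence; 0% = buffer negative control and 100% = Enniatin B positive control; higher means more Nile Red kept so more efflux inhibition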
# Calb FLC: affects C. albicans growth with fluconazole. 0.57% of 300,000 active. AID 1979. growth inhibition, % (concentration not given with the values). C. albicans CaCi-2 (fluconazole-resistant clinical isolate) + fluconazole, Alamar Blue growth, 48 h;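 active means growth inhibition above about 58% in most replicates, limit read from the data, passing the limit was not always enough; inconclusive means exactly half the replicates above a set limit; inactive means most replicates below a set limit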;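 further: all wells also contain fluconazole at 8 µg/ml as a sub-toxic cotreatment; 0% = median of DMSO wells and 100% = median of geldanamycin control wells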
# Cardio protect: protects H9c2 cardiomyocytes from peroxide injury | H2O2 injury protection, ATPLite, 2 h | protection from H2O2 cell death, % at 20 µM | 0.63% of 360,000 active | AID 588492;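 active means compounds giving at least 50% protection of heart cells from peroxide-induced death in the single-dose screen, raw or plate-pattern-corrected value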;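 further: 0% = DMSO wells with peroxide and 100% = DMSO wells without peroxide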
# KCC2 secondary: confirmation of human KCC2 transport modulators; shares compounds with KCC2 mod; HEK293-KCC2, thallium flux, FluoZin2 fluorescence; hits give high values; normalised thallium flux (F/F0 slope) at 10 µM; 15% of 3,700 active; AID 1713;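 active means thallium flux slope above the same plate's solvent-only control mean plus 3 SD; inconclusive means the two replicate wells disagree; inactive means no significant difference from solvent-only control wells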
# KCC2 bumet counter: bumetanide-insensitive thallium flux in KCC2 cells with ouabain, counter-screen; normalized thallium flux at 10 µM; shares compounds with KCC2 mod; 49% of 3,700 active; HEK293-KCC2 + bumetanide/ouabain, thallium flux FluoZin2; hits give high values;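 active means thallium entry rate above the same plate's blocked-transporter control wells by more than 3 SD; inconclusive means the two repeat wells disagree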;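 further: raw slope of fluorescence over initial fluorescence between 10 and 20 s after thallium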
# KCC2 secondary2: KCC2 (human) modulation, second secondary assay | shares compounds with KCC2 mod | HEK293-KCC2, thallium flux FluoZin2 fluorescence; actives lie on both sides; F/F0 rise rate, 10–20 s post-thallium | normalized thallium flux at 10 µM | 23% of 3,700 active;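 active means thallium flux slope more than 3 SD above or below the plate's solvent-only control mean, mostly below; inconclusive means the two repeat wells disagreed; inactive means no significant shift from solvent-only controls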;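 further: raw slope with 0.1% DMSO as baseline and bumetanide as block control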
# HEK293 Tl flux: counter-screen for KCC2 modulators: effect in parental HEK293 cells. thallium flux rate (normalised fluorescence) at 10 µM. AID 1716. shares compounds with KCC2 mod. thallium flux FluoZin2, ouabain; baseline-ratio fluorescence slope, 10–20 s after thallium. 46% of 3,700 active;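 active means thallium flux rate significantly above the same plate's solvent-only control wells, beyond their mean plus 3 SD; inconclusive means the two replicate wells gave conflicting results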
# KCC2 retest ouab: KCC2 (human) modulation, ouabain retest. shares compounds with KCC2 mod. HEK293-KCC2, thallium flux FluoZin2 fluorescence; bidirectional: low = inhibitor, high = activator. raw Tl+ flux slope (below DMSO = inhibition, above = activation) at 10 µM. 48% of 3,700 active;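 active means thallium flux slope beyond 3 SD from same-plate DMSO control mean in most replicates, usually higher, sometimes lower; inconclusive means repeat tests gave conflicting results; inactive means no significant difference from controls in most replicates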;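 further: slope of initial-normalized fluorescence between seconds 10 and 20 after thallium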
# HEK counter2: counter-screen for KCC2 modulators: effect in parental HEK293 cells; shares compounds with KCC2 mod; thallium flux FluoZin-2 fluorescence slope; thallium flux slope at 10 µM; 33% of 3,700 active;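 active means thallium flux slope above the same plate's solvent-control mean plus 3 SD in both duplicate wells; inconclusive means duplicate wells that disagreed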;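 further: run without ouabain in cells lacking the KCC2 cotransporter; slope of fluorescence scaled to its starting value between 10 and 20 s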
# Active calls of the source: *; ? = inconclusive; . = no result given. Compounds with a hit are over-represented: about 3.3% of the library has one in this group of screens.
SMILES,PHOSPHO1 block,KCC2 mod,Efflux pump inh,Calb FLC,Cardio protect,KCC2 secondary,KCC2 bumet counter,KCC2 secondary2,HEK293 Tl flux,KCC2 retest ouab,HEK counter2
CCOC(=O)N1CCN(S(=O)(=O)N2CCCC(C(=O)NC(C)c3ccccc3)C2)CC1 (centres undefined),10,.,0,-6,-2,.,.,.,.,.,.
Cc1cc(=S)[nH]c2ccccc12,100*,5.8*,0,-5,19,0.0084,0.015*,0.029,0.015*,?,0.015*
N#Cc1c2n(c3c(=O)n(Cc4ccc(Cl)cc4)cnc13)CCCCC2,-7,.,0,-1,-10,0.0052,0.0044,0.023*,?,0.014*,0.01
C/C(CC(=O)Nc1cc(C)ccn1)=N\NC(=O)c1cccc(F)c1,42,.,0,3,1,.,.,.,.,.,.
Cc1ccc(NC(=O)c2ccccc2-c2ccc(C(F)(F)F)cc2)cc1S(=O)(=O)N1CCOCC1,12,3.8*,0,55,0,0.0055,0.0052,0.027,0.0074,0.018,0.011
O=C(NC(=S)Nc1ccccc1N1CCCCC1)c1cccs1,-12,18*,0,?,-8,?,0.035*,0.034,0.051*,0.042*,0.016*
Cc1ccc2[nH]c(=S)cc(C)c2c1,89*,21*,0,4,8,0.011,?,0.038,?,?,0.019*
CCCCNC(=S)N/N=C/c1ccc(C)s1,27,4*,0,-7,5,?,0.027*,0.031,0.012*,0.021*,0.014*
Cc1ccc(N/N=C/c2cccnc2)cc1,-5,-0.27,0,-12,-5,.,.,.,.,.,.
c1sc2[n+](c1C13CC4CC(CC(C4)C1)C3)CCS2,-13,.,0,-4,-6,.,.,.,.,.,.
CCOc1ccc(NC(=S)NNC(=O)c2ccc(Br)cc2)cc1,12,24*,0,74,-2,0.014*,0.055*,0.039,?,0.046*,?
CN(C)C(=O)CSc1nc2ccc(C(=O)c3ccccc3)cc2[nH]1,19,.,0,3,4,.,.,.,.,.,.
CCOC(=O)CN1NC2(CCCCCCC2)NC1=S,8,0.68,0,-4,-2,.,.,.,.,.,.
COc1ccc(Cl)cc1C(=O)NNC(=O)c1[nH]c(C)c(C(C)=O)c1C,.,.,0,.,17,.,.,.,.,.,.
Oc1[nH]c2ccc(Br)cc2c1N=NC(=S)Nc1ccc(F)cc1,37,25*,0,67,21,0.0062,0.033*,?,0.015*,0.031*,0.018*
CCC(Sc1nc(C)cc(=O)[nH]1)C(=O)Nc1sc2c(c1C#N)CCCC2 (centres undefined),47,.,0,15,-13,0.0061,0.0045,0.026*,0.0065,0.017,0.0098
C=C(C)CNC(=S)N=Nc1c(O)[nH]c2ccc([N+](=O)[O-])cc12,-22,14*,0,?,-16,0.0076,0.021*,0.033,0.024*,0.027*,0.014*
C[C@H]1CN([C@@H](C)CO)S(=O)(=O)c2ccc(Br)cc2O[C@H]1CN(C)C(=O)c1cccc(F)c1,.,.,.,.,7,.,.,.,.,.,.
O=S(=O)(Nc1nc2ccccc2nc1N1CCN(c2ccccn2)CC1)c1ccc(Cl)cc1,-4,-3.1*,.,.,-7,0.0047,0.0048,0.024*,0.0069,?,0.01
